Several values for one entry are separate records, joined by “and”; a condition that tells them apart may be missing. Equal entries are not always repeated. Records with an inconclusive call do not appear. Some structures have more than one record in an assay (separate samples or runs), and their calls can disagree. Activity calls are given as the source filed them. Unless noted, calls follow the shape of the dose curve; as a rule, active = well fitted curve in the direction sought with a large enough effect in the repeat runs; inconclusive = weak or mixed curves; inactive = no such curve, though single readings can be large; an effect the other way counts as inactive or inconclusive.
How the values were obtained:
[1] = qHTS assay for small molecules that induce genotoxicity in human embryonic kidney cells expressing luciferase-tagged ATAD5 (AID 651632); also: nearly all actives have a fitted effect of over 15% in size; also: potency is read from the fitted curve at half-maximal effect
Procedure, shortened: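 Increased luciferase signal from ATAD5-tagged reporter cells indicates DNA-damage-driven ATAD5 induction. HEK293T cells are treated for 16 hr at 37C before detection with Amplite.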

[2] = qHTS assay for small molecules that induce genotoxicity in human embryonic kidney cells expressing luciferase-tagged ATAD5 - cell viability (AID 651634; calls by dose curve; also: nearly all actives have a fitted effect of over 25% in size; also: potency is read from the fitted curve at half-maximal effect)
Procedure, shortened: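 Cytotoxicity counterscreen in HEK293T cells bearing an ATAD5-luciferase reporter: live-cell protease activity measured by CellTiter-Fluor fluorescence after 15.5 hr compound exposure.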

[3] = qHTS assay for small molecule disruptors of the mitochondrial membrane potential - cell viability (AID 720634; calls by dose curve; also: nearly all actives have a fitted effect of over 20% in size; also: potency is read from the fitted curve at half-maximal effect)
Procedure, shortened: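 After overnight attachment at 37 C, HepG2 cells received compound or DMSO vehicle for 1 hr. Viability is then taken from ATP-driven luminescence following a 30 min room-temperature CellTiter-Glo step.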

[4] = qHTS assay to test for compound auto fluorescence at 590 nm (red) in HepG2 cells (AID 720674)
Procedure, shortened: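 Fluorescence at 590 nm emission following 540 nm excitation was recorded from HepG2 wells one hour after compound transfer, with DMSO-only wells as vehicle and Rose Bengal sodium equivalency as the scale.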

[5] = qHTS assay to test for compound auto fluorescence at 460 nm (blue) in HEK293 cells (AID 720678)
Procedure, shortened: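 HEK293 cells (2,000 per well, medium with 10% dialyzed FBS) attached for 4-5 hr at 37C, then received compound and stood overnight at 37C, 5% CO2. Blue fluorescence was read at Ex/Em 405/460 nm and expressed relative to triamterene.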

[6] = qHTS assay to test for compound auto fluorescence at 590 nm (red) in HEK293 cells (AID 720679)
Procedure, shortened: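 HEK293 cells (2,000/well, medium with 10% dialyzed FBS) attached for 4-5 hr at 37C, received 23 nL compound and were incubated overnight at 37C, 5% CO2. Red fluorescence was then read at 540/590nm Ex/Em, referenced to Rose Bengal sodium.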

[7] = qHTS assay to test for compound auto fluorescence at 460 nm (blue) in HEK293 cell free culture (AID 720681)
Procedure, shortened: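 Compounds were added to cell-free DMEM with 10% FBS and fluorescence read directly. The blue channel used 405 nm excitation and 460 nm emission, with triamterene as the reference fluorophore.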

[8] = qHTS assay to test for compound auto fluorescence at 535 nm (green) in HEK293 cell free culture (AID 720682)
Procedure, shortened: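 Green-channel intensity (Ex/Em 485/535 nm) was recorded from compound-treated wells containing only DMEM with 10% FBS. Fluorescein provided the equivalency standard.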

[9] = qHTS assay to identify small molecule antagonists of the glucocorticoid receptor (GR) signaling pathway - cell viability counter screen (AID 720693); also: nearly all actives have a fitted effect of over 55% in size; also: potency is read from the fitted curve at half-maximal effect
[10] = qHTS assay to identify small molecule antagonists of the androgen receptor (AR) signaling pathway using the MDA cell line - cell viability counter screen (AID 743041; also: nearly all actives have a fitted effect of over 45% in size; also: potency is read from the fitted curve at half-maximal effect)
Procedure, shortened: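 MDA-kb2 AR-luc cells (MMTV-luciferase, AR/GR responsive) treated with compounds plus R1881 agonist for 16 h at 37C. CellTiter-Fluor added at 15.5 h; fluorescence read after 30 min in the same wells.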

[11] = test system: thyroid hormone receptor (rat, GH3 cells); assay: qHTS assay to identify small molecule agonists of the thyroid receptor (TR) signaling pathway (AID 743066; calls by dose curve)
[12] = qHTS assay to identify small molecule antagonists of the estrogen receptor alpha (ER-alpha) signaling pathway - cell viability counter screen (AID 743074; calls by dose curve;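 also: HEK293 cells carrying ER-alpha-UAS-bla reporter stimulated with 17beta-estradiol; nearly all actives have a fitted effect of over 45% in size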; also: potency is read from the fitted curve at half-maximal effect)
[13] = qHTS assay to identify small molecule antagonists of the estrogen receptor alpha (ER-alpha) signaling pathway using the BG1 cell line - cell viability counter screen (AID 743081);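 also: compound given together with 17beta-estradiol as the ER stimulus; series mostly up to about 70 µM; nearly all actives have a fitted effect of over 45% in size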
[14] = molecular target: Aromatase (Homo sapiens) (UniProt P11511); assay: qHTS assay to identify aromatase inhibitors (AID 743083); also: nearly all actives have a fitted effect of over 55% in size; also: potency is read from the fitted curve at half-maximal effect
[15] = qHTS assay to identify aromatase inhibitors - cell viability counter screen (AID 743084);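 also: cells stimulated with testosterone during compound exposure; nearly all actives have a fitted effect of over 55% in size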; also: potency is read from the fitted curve at half-maximal effect
[16] = qHTS assay to identify small molecule that activate the aryl hydrocarbon receptor (AhR) signaling pathway - cell viability counter screen (AID 743086); also: nearly all actives have a fitted effect of over 45% in size; also: potency is read from the fitted curve at half-maximal effect
Procedure, shortened: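 HepG2-AhR-luc (HG2L7.5c1) cells, 4000/well, treated 24 h at 37 C with compound; viability measured as CellTiter-Fluor fluorescence after 30 min in the same wells as the luciferase read.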

[17] = qHTS assay to identify small molecule phospholipidosis (PLD) inducers (AID 1259344; active = well fitted curve in the direction sought with a large enough effect; an effect the other way counts as inactive or inconclusive)
Procedure, shortened: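 HepG2 cells, 900/well, treated with compound plus LipidTOX Red for 24 h at 37 C; amiodarone positive and DMSO negative controls. Fixed with paraformaldehyde/Hoechst, then high-content imaging scored LipidTOX pit count and integrated intensity per well and per cell.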

[18] = molecular target: Nuclear receptor subfamily 1 group I member 2 (Rattus norvegicus) (UniProt Q9R1A7); assay: Rat pregnane X receptor (rPXR) activation by small molecules, qHTS assay (AID 1346983); settings: rPXR luciferase reporter cells, One-Glo luminescence, 24 h; max activation: stronger effect = higher value; also: nearly all actives have a fitted effect of over 20% in size
Procedure, shortened: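 Cell-based rPXR activation assay: rPXR cells, 2,000 per well, rested 5hr at 37 C, then exposed to compounds in DMSO for 24 hr at 37 C. Luciferase activity read by One-Glo luminescence after 30 min at room temperature.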

[19] = molecular target: Nuclear receptor subfamily 1 group I member 2 (Homo sapiens) (UniProt O75469); assay: CYP3A4 induction through human pregnane X receptor (PXR) by small molecules, qHTS assay (AID 1346984); also: nearly all actives have a fitted effect of over 40% in size
Procedure, shortened: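 Steps: seed DPX-2 cells, 5 hr at 37C; pin-transfer compounds; 24 hr at 37C; add Luciferin-IPA (3uM final), 3 hr at 37C; add One-Glo, 30 min RT; read luminescence.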

[20] = qHTS assay for small molecule agonists of the p53 signaling pathway - cell viability (AID 651633; calls by dose curve; also: nearly all actives have a fitted effect of over 30% in size; also: potency is read from the fitted curve at half-maximal effect)
Procedure, shortened: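 p53RE-bla cells were treated with compound for 16 hours at 37 C. Cytotoxicity was then measured as CellTiter-Glo luminescence after 30 min at room temperature.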
% is scaled to controls: 0 for no effect and ±100 for the full control effect.

Aromatase (Homo sapiens), sequence (P11511 whole entry, looked up): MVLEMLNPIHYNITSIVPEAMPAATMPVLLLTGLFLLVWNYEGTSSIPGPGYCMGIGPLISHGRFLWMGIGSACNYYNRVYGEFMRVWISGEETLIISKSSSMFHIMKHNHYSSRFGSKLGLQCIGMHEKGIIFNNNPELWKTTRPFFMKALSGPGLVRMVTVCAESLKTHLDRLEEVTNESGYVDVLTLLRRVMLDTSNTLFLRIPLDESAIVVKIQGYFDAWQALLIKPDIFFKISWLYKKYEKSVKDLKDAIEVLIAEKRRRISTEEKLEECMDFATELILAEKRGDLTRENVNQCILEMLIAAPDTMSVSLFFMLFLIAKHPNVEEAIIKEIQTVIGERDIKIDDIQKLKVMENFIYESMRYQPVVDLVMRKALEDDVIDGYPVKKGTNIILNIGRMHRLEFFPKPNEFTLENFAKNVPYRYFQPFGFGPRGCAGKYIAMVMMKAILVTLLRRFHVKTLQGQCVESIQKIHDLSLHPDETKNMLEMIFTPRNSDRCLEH
Nuclear receptor subfamily 1 group I member 2 (Rattus norvegicus), sequence (Q9R1A7 whole entry, looked up): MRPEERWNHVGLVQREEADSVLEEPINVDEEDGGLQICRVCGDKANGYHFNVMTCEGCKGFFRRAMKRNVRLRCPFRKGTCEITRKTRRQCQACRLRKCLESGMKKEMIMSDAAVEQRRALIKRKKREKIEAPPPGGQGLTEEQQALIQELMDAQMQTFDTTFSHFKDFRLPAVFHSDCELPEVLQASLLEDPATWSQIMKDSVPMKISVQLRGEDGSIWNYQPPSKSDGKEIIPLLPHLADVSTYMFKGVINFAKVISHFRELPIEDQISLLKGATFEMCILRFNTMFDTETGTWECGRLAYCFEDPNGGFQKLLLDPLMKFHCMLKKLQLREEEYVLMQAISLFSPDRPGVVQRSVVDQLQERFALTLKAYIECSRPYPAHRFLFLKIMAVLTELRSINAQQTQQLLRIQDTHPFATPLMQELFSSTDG

OC[C@@H](O)[C@H]1O[C@@H]2O[C@@H](C(Cl)(Cl)Cl)O[C@@H]2[C@H]1O
inactive: Potency [1] | Potency [2] | Potency [3] | outcome [4] | Potency [5] | outcome [6] | Potency [7] | Potency [8] | Potency [9] | Potency [10] | Potency [11] | Potency [12] | Potency [13] | Potency [14] | Potency [15] | Potency [16] | Potency [17] | max activation [18] -2% | Potency [19]

NCC[C@H](O)C(=O)N[C@@H]1C[C@H](N)[C@@H](O[C@H]2O[C@H](CN)[C@@H](O)[C@H](O)[C@H]2N)[C@H](O[C@@H]2O[C@H](CO)[C@@H](O)[C@H]2O)[C@H]1O
inactive: Potency [1] | Potency [20] | Potency [2] | Potency [3] | outcome [4] | Potency [5] | outcome [6] | Potency [7] | Potency [8] | Potency [9] | Potency [10] | Potency [11] | Potency [12] | Potency [13] | Potency [14] | Potency [15] | Potency [16] | Potency [17] | max activation [18] -1.3% | Potency [19]

Oc1ccc2c3c1O[C@H]1[C@@H](O)CC[C@@]4(O)[C@@H](C2)N(CC2CCC2)CC[C@]314
inactive: Potency [1] | Potency [20] | Potency [2] | Potency [3] | outcome [4] | Potency [5] | outcome [6] | Potency [7] | Potency [8] | Potency [9] | Potency [10] | Potency [11] | Potency [12] | Potency [13] | Potency [14] | Potency [15] | Potency [16] | Potency [17] | max activation [18] -0.605%

OC(c1ccccc1)(c1ccccc1)C1CN2CCC1CC2 (centres undefined)
inactive: Potency [1] | Potency [20] | Potency [2] | Potency [3] | outcome [4] | Potency [5] | outcome [6] | Potency [7] | Potency [8] | Potency [9] | Potency [10] | Potency [11] | Potency [12] | Potency [13] | Potency [14] | Potency [15] | Potency [16] | Potency [17] | max activation [18] 17.5% | Potency [19]

c1csc(C2(N3CCCCC3)CCCCC2)c1
inactive: Potency [1] | Potency [20] | Potency [2] | Potency [3] | outcome [4] | Potency [5] | outcome [6] | Potency [7] | Potency [8] | Potency [9] | Potency [10] | Potency [11] | Potency [12] | Potency [13] | Potency [14] | Potency [15] | Potency [16] | Potency [17] | max activation [18] -0.931% | Potency [19]

O=C1Nc2ccc(Cl)cc2C(c2ccccc2Cl)=NC1O (centres undefined)
inactive: Potency [1] | Potency [20] | Potency [2] | Potency [3] | outcome [4] | Potency [5] | outcome [6] | Potency [7] | Potency [8] | Potency [9] | Potency [10] | Potency [11] | Potency [12] | Potency [13] | Potency [14] | Potency [15] | Potency [16] | Potency [17] | max activation [18] -2.09%

CN1c2ccccc2C(NCCCCCCC(=O)O)c2ccc(Cl)cc2S1(=O)=O (centres undefined)
inactive: Potency [1] | Potency [20] | Potency [2] | Potency [3] | outcome [4] | Potency [5] | outcome [6] | Potency [7] | Potency [8] | Potency [9] | Potency [10] | Potency [11] | Potency [12] | Potency [13] | Potency [14] | Potency [15] | Potency [16] | Potency [17] | max activation [18] -2.51%

CCCC(=O)OC(C(Cl)(Cl)Cl)P(=O)(OC)OC (centres undefined)
inactive: Potency [1] | Potency [20] | Potency [3] | outcome [4] | Potency [5] | outcome [6] | Potency [7] | Potency [8] | Potency [9] | Potency [10] | Potency [11] | Potency [12] | Potency [13] | Potency [14] | Potency [15] | Potency [16] | Potency [17] | max activation [18] 0.574% | Potency [19]

C=CCC1(C(C)CCC)C(=O)N=C(S)NC1=O (centres undefined)
inactive: Potency [1] | Potency [20] | Potency [2] | Potency [3] | outcome [4] | Potency [5] | outcome [6] | Potency [7] | Potency [8] | Potency [9] | Potency [10] | Potency [11] | Potency [12] | Potency [13] | Potency [14] | Potency [15] | Potency [16] | Potency [17] | max activation [18] -2.22%

CCC/C=C/C=C/C(=O)O[C@H]1/C(=C/C(=O)OC)C[C@H]2C[C@H]([C@@H](C)O)OC(=O)C[C@H](O)C[C@@H]3C[C@H](OC(C)=O)C(C)(C)[C@](O)(C[C@@H]4C/C(=C/C(=O)OC)C[C@H](/C=C/C(C)(C)[C@]1(O)O2)O4)O3
inactive: Potency [20] | Potency [2] | Potency [3] | outcome [4] | Potency [5] | outcome [6] | Potency [7] | Potency [8] | Potency [9] | Potency [10] | Potency [11] | Potency [13] | Potency [14] | Potency [15] | Potency [16] | Potency [17] | max activation [18] 2.43%
active: Potency [1] 4.7 nM

O=C(OCCN1CCCCC1)C(O)(c1ccccc1)c1ccccc1
inactive: Potency [1] | Potency [20] | Potency [2] | Potency [3] | outcome [4] | Potency [5] | outcome [6] | Potency [7] | Potency [8] | Potency [9] | Potency [10] | Potency [11] | Potency [12] | Potency [13] | Potency [14] | Potency [15] | Potency [16] | Potency [17] | max activation [18] -1.73% | Potency [19]

CCN1C[C@]2(COC)[C@H](O)C[C@H](OC)[C@@]34[C@@H]5C[C@@]6(O)[C@H](OC(=O)c7ccccc7)[C@@H]5[C@@](OC(C)=O)([C@@H]([C@H](OC)[C@H]23)[C@@H]14)[C@@H](O)[C@@H]6OC
inactive: Potency [1] | Potency [20] | Potency [2] | Potency [3] | outcome [4] | Potency [5] | outcome [6] | Potency [7] | Potency [8] | Potency [9] | Potency [10] | Potency [11] | Potency [12] | Potency [13] | Potency [14] | Potency [15] | Potency [16] | Potency [17] | max activation [18] -1.75%

CN(C)[C@H](Cc1ccccc1)c1ccccc1
inactive: Potency [1] | Potency [2] | Potency [3] | outcome [4] | Potency [5] | outcome [6] | Potency [7] | Potency [8] | Potency [9] | Potency [10] | Potency [11] | Potency [12] | Potency [13] | Potency [14] | Potency [15] | Potency [16] | Potency [17] | max activation [18] 0.224% | Potency [19]

Oc1cc[c]([Hg][Cl])cc1
21.3 µM (active) and inactive: Potency [12]
inactive: outcome [4] | Potency [5] | outcome [6] | Potency [7] | Potency [8] | Potency [13] | Potency [17] | max activation [18] -21.4% | Potency [19]
active: Potency [1] 4.22 µM and 8.41 µM | Potency [20] 9.44 µM and 16.8 µM | Potency [2] 11.9 µM and 13.3 µM | Potency [3] 16.8 µM | Potency [9] 6.74 µM and 19 µM | Potency [10] 11.9 µM and 13.3 µM | Potency [14] 6.68 µM and 13.3 µM | Potency [15] 6.68 µM and 11.9 µM | Potency [16] 13.3 µM

From PubChem BioAssay (Tox21)
